Screening data: PubChem, ICCB-Longwood Screening Facility, Harvard Medical School
AID504770: growth inhibition of E. coli YBA685, primary screen, V. cholerae RctB inhibitors; E. coli YBA685 rctB-dependent plasmid, OD600 growth, 3 h; stronger effect = lower value; z-score (no concentration beside the values); 0.27% of 130,000 active; AID 504770, 2011; in the data active means z-score below about -2, passing the limit was not always enough
Mtb MbtI inh: MbtI salicylate synthase inhibitors, primary screen, biochemical, fluorescence intensity; P9WFX0; purified MbtI enzyme, fluorescence intensity read-out; inhibition, % (concentration not given with the values); 0.89% of 100,000 active; AID 493033, 2011; in the data active means inhibition mostly above about 56%, no sharp cut-off; inactive means mostly below about 77%
Target sequence (P9WFX0 whole entry, looked up): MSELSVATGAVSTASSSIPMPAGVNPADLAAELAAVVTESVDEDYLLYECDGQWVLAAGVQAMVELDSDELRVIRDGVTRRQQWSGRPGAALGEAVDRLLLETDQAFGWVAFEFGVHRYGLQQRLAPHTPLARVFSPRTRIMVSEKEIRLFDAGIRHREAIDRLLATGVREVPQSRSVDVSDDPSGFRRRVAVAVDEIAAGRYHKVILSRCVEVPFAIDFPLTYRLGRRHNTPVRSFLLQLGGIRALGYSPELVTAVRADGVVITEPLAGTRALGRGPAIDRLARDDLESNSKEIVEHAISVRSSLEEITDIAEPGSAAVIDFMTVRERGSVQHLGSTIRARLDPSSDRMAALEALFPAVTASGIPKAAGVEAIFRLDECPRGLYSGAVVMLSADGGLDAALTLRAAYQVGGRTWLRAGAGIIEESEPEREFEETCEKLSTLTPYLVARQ
Mtb MenB inh: M. tuberculosis MenB inhibitors, primary screen, biochemical, absorbance. 1,4-dihydroxy-2-naphthoyl-CoA synthase (Mycobacterium tuberculosis (strain ATCC 25618 / …. inhibition, % (no concentration beside the values). 0.43% of 100,000 active. MenB enzyme assay, absorbance read-out; in the data active means inhibition above about 21%, passing the limit was not always enough
Polio RdRp inh: poliovirus RdRp elongation inhibitors, primary screen, biochemical, fluorescence polarization, total intensity; 0.66% of 150,000 active; Genome polyprotein (Poliovirus type 1 (strain Mahoney)), P03300; % elongation, % (compound at 16.7 µg/mL); poliovirus polymerase elongation; stronger effect = lower value; in the data active means % elongation below about 90%
Hits are given with their value; . = inactive; / = not tested or not shown. Hits are enriched below; roughly 1.5% of the tested compounds scored in any of these assays.

SMILES	AID504770	Mtb MbtI inh	Mtb MenB inh	Polio RdRp inh
Cn1c(Cc2ccccc2)n[nH]c1=S	.	.	.	.
O=C1c2ccccc2C(=O)c2c1oc1c3c(ccc21)OCN(C1CCS(=O)(=O)C1)C3 (configuration not stated)	.	.	.	87.0
CC1CN(C(C)(C)C)CCC1(O)c1ccccc1 (configuration not stated)	.	.	34	.
C=CCn1c(C)c(/C=C/C2=CCN(C)CC2)c2ccccc21	.	.	.	.
CC(NC(=O)CN1C2CCC1CC(=O)NC2)c1ccccc1 (configuration not stated)	.	.	29	.
O=C1CC(c2nnc(Cc3cccc(Cl)c3)o2)CN1c1ccccc1 (configuration not stated)	/	/	/	.
O=C(Nc1ccccc1)c1cc(Cl)ccc1O	-2.65	.	/	.
CCOC(=O)c1ccc(NC(=O)c2cc3ccccc3c(=O)s2)cc1	.	/	/	/
O=C(COc1ccc(Cl)cc1)Nc1sc2c(c1C(=O)Nc1cccc(Cl)c1)CCCC2	/	/	/	81
O=C(COC(=O)c1ccccc1NCc1ccco1)c1ccc2[nH]c(=O)[nH]c2c1	.	.	.	44
COc1cc(Br)cc(C=Nc2cc(C)on2)c1O	.	.	.	.
O=S1OCC(COc2cccc3ccccc23)O1 (configuration not stated)	.	/	.	76
N#CC(=S)Nc1ccc(F)cc1	.	.	.	85.0
COc1ccc(-c2n[nH]c(=S)n2/N=C/c2ccccc2Br)cc1OC	.	.	.	.
O=C(/C=C/c1ccccc1)Nc1ccc2c(c1)OCO2	.	.	.	.
COC(=O)C1CCN(C(c2ccc(F)cc2)c2ccc(F)cc2)CC1	.	.	20	.
Cc1oc(-c2cc(Cl)ccc2Cl)cc1C(=O)NCCO	.	.	.	.
O=C1OC(c2cccs2)=N/C1=C\c1cccc(F)c1	.	.	/	88.0
COc1cc2nc(C)n(C(=S)S)c2cc1OC	.	.	.	78.0
CCCN(CCC)Cn1nc(-c2ccncc2)n(CCCOCC)c1=S	.	.	.	.
Nc1n[nH]c(C2CCCCC2)n1	.	.	.	.
NC(=S)c1ccccn1	.	.	.	20.0
CC(=O)N1CCC2(CC1)C(C#N)=C(N)SC(N)=C2C#N	.	.	.	.
COc1ccccc1NS(=O)(=O)c1ccc2oc(=S)n(CN(C)CCC#N)c2c1	.	.	.	85
N#CCn1c(C[S+]=C=N)nc2ccccc2c1=O	.	84	.	.
SMILES	AID504770	Mtb MbtI inh	Mtb MenB inh	Polio RdRp inh
CCOc1ccc(-c2c(=O)n(O)c3ccccc3[n+]2[O-])cc1	.	87	.	.
N=C(N)SCc1csc(N)n1	.	/	.	87.0
COC(=O)C1=C(NC(=O)c2ccco2)CCS1	.	/	/	/
O=C(Cn1c(=O)oc2cc(S(=O)(=O)N3CCCC3)ccc21)Nc1cccnc1	.	.	.	.
Cc1ccc(S(=O)(=O)/N=C2\C=C(Sc3ncn[nH]3)C(=O)c3ccccc32)cc1	.	85.7	.	.
CC1CN(Cn2c(=S)oc3ccccc32)CC(C)O1 (configuration not stated)	.	.	.	90
O=C(CSC1=NCCc2ccccc21)c1ccc(-c2ccccc2)cc1	.	.	.	83.0
CCc1ccc(S(=O)(=O)c2nnn3c2nc(NCc2cccc(OC)c2)c2cc(Cl)ccc23)cc1	/	/	/	89
Cc1ccc(SC#N)c(N)n1	-2.5	/	/	/
CCc1ccc(NC(=O)Nc2cn(C)c(=O)c3ccccc23)cc1	/	/	/	70.0
Clc1ccc(Cn2nnc3c(SCc4cccnc4)ncnc32)cc1	.	.	.	.
CC(C)(C)c1ccc(C(=O)Nc2ccc(-c3nc4ccccc4o3)c(O)c2)cc1	/	/	/	-10
COc1cc(C(=O)COC(=O)CSc2nc3ccccc3o2)ccc1OC(F)F	.	.	.	.
CCCc1n[nH]c(=S)s1	.	89	.	87
Cc1cc(C)nc(N2CCN(c3ccccn3)CC2)n1	.	.	.	.
CO[C@@H]1[C@H](OC(N)=O)C(O)[C@H](Oc2ccc3c(O)c(NC(=O)c4ccc(O)c(CC=C(C)C)c4)c(=O)oc3c2C)OC1(C)C (some centres not stated)	/	.	.	101.0
O=C(Cn1cnc2ccccc21)NC1CCCC1	.	.	33	.
COCCNC(=S)N1c2ccccc2CC1C (configuration not stated)	.	64	.	84
CCOC(=O)c1c(NC(=O)c2cc(-c3ccc(Cl)cc3)on2)sc(C)c1C	/	/	/	.
N/C(=N\NS(=O)(=O)c1ccccc1)c1ccccn1	.	.	.	.
Cc1ccc(CNC(=O)Nc2cn(CC(C)C)c(=O)c3ccccc23)cc1	/	/	/	28
CCOc1ccc2c(c1)SC1=NS(=O)(=O)CCN12	.	/	/	/
O=C(c1ccccc1)c1ccc(C(=O)O)c(C(=O)O)c1	.	.	46	.
CC(C)c1cccc(C(C)C)c1O	/	.	.	.
c1ccc(-c2nnc3sc(-c4ccc5c(c4)OCO5)nn23)cc1	.	.	.	.
SMILES	AID504770	Mtb MbtI inh	Mtb MenB inh	Polio RdRp inh
CC(C)(C(=O)Nc1ccc2c(c1)OCO2)C(=O)Nc1ccc2c(c1)OCO2	.	.	41	.
CC(C)N(C(=O)CSc1nccc(=O)[nH]1)c1ccccc1	.	.	.	.
CC(C)Cn1c(=O)c2sccc2n2c(=S)sc(-c3ccccc3)c12	.	68	.	.
NC(=S)N/N=C(/C(=O)c1ccccn1)c1ccccn1	.	90.8	.	74.0
Cc1nnc(SCC(=O)Nc2ccc(Cl)cc2Cl)n1C	.	.	/	.
CCOc1ccc(S(=O)(=O)c2cn(Cc3ccc(C)cc3)c3ccc(OC)cc3c2=O)cc1	/	/	/	90
Cc1ccc(N2CCN(c3ccc(C)cc3)C2c2ccc(C)o2)cc1	.	.	.	.
COc1ccc(S(=O)(=O)C(F)(F)F)cc1NC(C)=O	.	.	/	.
CC(C)NC(=O)C1CC(c2ccc(Cl)cc2)=NO1 (configuration not stated)	.	.	.	.
Cc1cc(C(=O)Nc2sc3c(c2C#N)CCC3)no1	.	/	/	/
CCOc1ccc(CCNC(=O)Nc2cn(C)c(=O)c3ccccc23)cc1OCC	.	.	.	.
CC(C)N(C)NC(=S)Nc1ccccc1	.	.	41	.
O=c1cc(-c2ccccc2)sc(=O)[nH]1	.	/	.	.
NC(Cc1ccccc1)c1ccccc1 (configuration not stated)	.	.	.	.
Cc1ccc(C(c2c(O)[nH]c(=S)[nH]c2=O)N2CCC(C)CC2)cc1 (configuration not stated)	.	66	.	.
CC(=O)NCCC(=O)N1CCCSC1=Nc1c(C)cccc1C	.	.	.	88.0
CCc1ccc(C2=CC(=O)C=CC2=O)cc1	.	.	.	.
COc1ccc(C(=O)NCC23C=CC(O2)C2C(=O)N(c4ccccc4C)C(=O)C23)cc1 (configuration not stated)	.	65	.	.
CCOC(=O)C(Nc1cccc(F)c1)c1ccccc1 (configuration not stated)	.	.	/	/
O=C(O)c1ccc(C(=O)O)c(C(=O)c2ccccc2)c1	.	/	/	/
COc1cc(Cl)c(NC(=O)CCn2ccc(C)n2)c(OC)c1	.	.	.	.
c1ccc(-n2nnnc2NCC(c2cccs2)c2c[nH]c3ccccc23)cc1 (configuration not stated)	.	.	.	.
